Assay outcomes: PubChem BioAssay, several laboratories
A selection: hits, their analogues and other compounds. The true share with any hit is near 5.3%.
Mot1-301 SUMO: SUMOylation pathway inhibition by Mot1-301 growth rescue; S. cerevisiae Mot1-301 growth rescue, ATP luminescence, 38.5C; percent above DMSO median, 100 means doubled; growth rescue, % at 18.8 µM; 1% of 320,000 active;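 active = every valid replicate shows activation above 250% relative to neutral control wells; inactive = the rest, any valid replicate at or below 250%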;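 note: OY570 slx delta 5 strain wells were the positive control but not used for scaling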
HIF act: HIF pathway transcriptional activation. U2OS HRE-luciferase reporter, luminescence; normalized: DMSO 0%, desferrioxamine 100%. activation, % at 7.5 µM (by protocol). 0.32% of 300,000 active;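 active = mean activation of at least 10% of the iron chelator positive control signal, with at least half of replicates also reaching 10%; inconclusive = mean and replicate majority disagree about reaching 10%; inactive = mean and most replicates under 10%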
ALR H2O2 inh: human ALR oxidase inhibition via reduced H2O2; inhibition, % (concentration not given with the values); purified ALR, DTT oxidation, H2O2 HRP-luminol luminescence; 3.8% of 290,000 active;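 active = mean replicate inhibition above about 79%, with every replicate also reaching it, limit read from the data; inconclusive = only one of the two criteria met; inactive = mean below limit and not every replicate reaching it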
Target sequence (P55789 whole entry, looked up): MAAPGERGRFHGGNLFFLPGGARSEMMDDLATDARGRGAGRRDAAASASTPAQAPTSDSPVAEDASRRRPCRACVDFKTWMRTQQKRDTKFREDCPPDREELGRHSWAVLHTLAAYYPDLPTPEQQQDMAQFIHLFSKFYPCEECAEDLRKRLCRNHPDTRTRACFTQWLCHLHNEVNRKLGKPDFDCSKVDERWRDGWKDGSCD
PfM18AAP inh-1: PfM18AAP enzyme inhibition; recombinant PfM18AAP, H-Glu-NHMec fluorogenic cleavage; inhibition, % at 7.35 µM; 1.2% of 290,000 active;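 active = inhibition above the campaign mean inhibition over all tested compounds plus 3 SD, cut at about 28% in these data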;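 note: 0% = plate median of test compound wells and 100% = 2 mM ZnCl2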
PfM18AAP inh-2: PfM18AAP inhibition, confirmation | shares compounds with PfM18AAP inh-1 | recombinant PfM18AAP, H-Glu-NHMec fluorogenic cleavage | inhibition, % at 7.35 µM | 28% of 2,400 active | AID 2170;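 active = mean inhibition over replicate wells above the hit cutoff set for the earlier primary screen, cut at about 29% in these data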;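 note: 0% = median of test compound wells and 100% = 2 mM ZnCl2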
CTSL1 confirm: counter-screen for PFM18AAP inhibitors: confirmation of human cathepsin L inhibitors; shares compounds with PfM18AAP inh-1; purified cathepsin L1, Z-Leu-Arg-MCA fluorescence; inhibition, % at 5.96 µM; 2,400 tested, under 10 active;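 active = average inhibition across replicates above the hit cutoff set in the earlier primary screen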;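 note: 0% = median of test compound wells and 100% = Z-Phe-Ala-diazomethylketone 1 µM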
Target sequence (P07711 whole entry, looked up): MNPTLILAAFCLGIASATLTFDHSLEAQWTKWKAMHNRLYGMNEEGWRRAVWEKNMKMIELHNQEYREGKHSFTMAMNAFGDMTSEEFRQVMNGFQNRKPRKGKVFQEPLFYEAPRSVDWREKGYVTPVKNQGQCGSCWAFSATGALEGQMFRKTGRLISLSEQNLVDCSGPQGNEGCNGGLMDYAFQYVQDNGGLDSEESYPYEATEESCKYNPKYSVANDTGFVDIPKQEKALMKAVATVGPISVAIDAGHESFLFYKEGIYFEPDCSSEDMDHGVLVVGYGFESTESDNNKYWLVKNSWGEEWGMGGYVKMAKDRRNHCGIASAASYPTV
* hit, by the source's call; ? = inconclusive; nt = not tested or not shown.

SMILES | Mot1-301 SUMO | HIF act | ALR H2O2 inh | PfM18AAP inh-1 | PfM18AAP inh-2 | CTSL1 confirm
Cc1cccnc1Nc1nc(-c2ccc(O)c(O)c2)cs1 | 39 | 3 | 99* | 79* | 55* | 4
O=C(CSc1nnc(-c2ccc3c(c2)OCO3)n1-c1ccccc1)c1ccccc1 | -12 | 0 | -2 | 7 | nt | nt
O=C(Cn1[nH]c(=O)c2ccccc2c1=O)Nc1ccc(-c2nnc3n2CCCCC3)cc1 | 2 | 0 | nt | -4 | nt | nt
COc1ccccc1NC(=O)NC1(C(=O)N2CCCCC2)CCCCC1 | 7 | 0 | -2 | 1 | nt | nt
CC(C)(C)OC(=O)NC1CCN(S(=O)(=O)c2ccc3c(c2)OCCO3)CC1 | nt | 0 | nt | -1 | nt | nt
CC(C)c1ccc(N2C(=O)C(Cl)=C(N3CCOCC3)C2=O)cc1 | -21 | 0 | -3 | 38* | -28 | -1
COc1ccccc1N1CCN(C(=O)c2cc(C)oc2C)CC1 | 30 | 0 | nt | -5 | nt | nt
Cc1c(-c2ccccc2)sc(N)c1C(=O)N1CCOCC1 | -17 | 0 | 99* | 36* | -17 | -1
O=C(NCc1ccc(F)cc1)C(c1cccnc1)N(C(=O)c1csnn1)c1ccccc1 (stereo not given) | 6 | 0 | -5 | 3 | nt | nt
CNC(=S)NNc1ccccc1[N+](=O)[O-] | -5 | 0 | 98* | 57* | 61* | 1
CSc1cccc(NC(=O)c2cc(S(=O)(=O)N3CCCC3)cn2C)c1 | 4 | 0 | -6 | 2 | nt | nt
O=C(CN1CCN(c2ccc(O)cc2)CC1)N1CCc2ccccc21 | 2 | 0 | 80* | 42* | 1 | 4
Cn1ccnc1Sc1ccc(/C=N/NC(=O)c2ccccc2O)cc1[N+](=O)[O-] | -8 | 0 | -11 | -11 | nt | nt
C#CC(CC)(CC)NC(=S)Nc1cccc(C(C)=O)c1 | 3 | 0 | -1 | 8 | nt | nt
Cc1cc(C)c2c(=O)n(CC(=O)NCCCN3CCOCC3)sc2n1 | 353* | 0 | 46 | 54* | 32* | 0
CN(C)S(=O)(=O)c1cccc(NC(=S)NCc2ccco2)c1 | -4 | 0 | -2 | -11 | nt | nt
CCc1nnc(NC(=O)CSc2nnc(Cc3ccc(OC)cc3)o2)s1 | 26 | -1 | 9 | 41* | -33 | -3
O=C(COc1ccc([N+](=O)[O-])cc1)Nn1cnnc1 | 4 | 0 | 0 | 41* | -19 | -1
CC(C)CNC(=O)NC1(C(F)(F)F)Oc2ccccc2O1 | -2 | 1 | 0 | 41* | -22 | 1
CC(=O)NNC(=S)NC(=O)c1cccc([N+](=O)[O-])c1 | 27 | 0 | 73 | 47* | 27 | -1
COc1ccc(-c2cn(-c3ccc(C)c(C)c3)c(=S)[nH]2)cc1OC | 20 | 1 | 7 | 32* | 6 | -2
Cc1nn(Cc2ccccc2)c(N)c1C#N | 35 | 0 | -7 | -1 | nt | nt
COc1ccc(N2CCN(CCCn3c(=S)[nH]c4ncccc4c3=O)CC2)cc1 | -7 | 0 | 6 | 45* | -38 | -10
CC(C)COc1ccc(Cc2cnc(N)nc2N)cc1 | 81 | 0 | -2 | -4 | nt | nt
Cc1ccc(CN2CCSc3ccc(C(=O)NCc4ccco4)cc32)cc1 | 6 | 0 | 47 | 4 | nt | nt
SMILES | Mot1-301 SUMO | HIF act | ALR H2O2 inh | PfM18AAP inh-1 | PfM18AAP inh-2 | CTSL1 confirm
Cc1ccc2sc(=O)[nH]c2c1 | -3 | 0 | 4 | -9 | nt | nt
O=C(CCl)Nc1cccc(-c2cnc3ccccc3n2)c1 | 48 | 3 | -12 | -4 | nt | nt
C=C(Br)CN1[C@@H](Cc2ccccc2)[C@H](O)[C@@]23C=C[C@@H](C[C@@H]2S1(=O)=O)O3 | 24 | nt | 1 | nt | nt | nt
N#Cc1c(N2C(=O)Nc3ccccc3N2O)sc2c1CCCCCC2 | -6 | 0 | 69 | 35* | -41 | 8
S=C(NCCc1ccccc1)Nc1c(Cl)cccc1Cl | 18 | 0 | 2 | 41* | -4 | -5
COc1cccc(/C=N/Nc2ccnc(=O)[nH]2)c1O | 11 | 0 | 14 | 43* | -12 | 2
COc1ccccc1CNC(=O)C1CCCN1S(=O)(=O)c1cccc2cccnc12 (stereo not given) | -2 | nt | -35 | 0 | nt | nt
COCCNC(=S)NNc1ccccc1[N+](=O)[O-] | 2 | 1 | 11 | 61* | 61* | 3
O=C(Nn1cnnc1)c1ccc([N+](=O)[O-])cc1Cl | 18 | 0 | 7 | nt | nt | nt
Cc1cc(S(=O)(=O)N2c3ccc(F)cc3CCC2C)ccc1-n1cnnn1 (stereo not given) | 98 | 1 | -3 | -1 | nt | nt
NC(=O)c1ccsc1NC(=O)COC(=O)c1cc(=O)[nH]c2ccccc12 | -9 | 0 | -4 | nt | nt | nt
Cc1cc(C)nc(SSc2nc(C)cc(C)n2)n1 | -9 | -2 | nt | 61* | 28 | 5
CCCCCCCCNC(=O)c1cnsn1 | -15 | 0 | 2 | 3 | nt | nt
Cc1csc(N/N=C/c2ccccc2F)n1 | 288 | -6 | 12 | 0 | nt | nt
COc1c(C)cc(S(=O)(=O)NCCN2CCOCC2)c(C)c1C | 2 | 1 | nt | 2 | nt | nt
O=C(Cc1cccs1)Nc1ccc(F)cc1 | 14 | -1 | -2 | 1 | nt | nt
O=C1C=C(Nc2ccc(O)cc2)CC(c2ccco2)C1 (stereo not given) | -2 | 0 | 99* | 42* | -25 | -1
CC(=O)c1ccc(OC(=O)CCc2nc3ccccc3s2)cc1 | -9 | 0 | 93* | 39* | 8 | -43
Cc1nc(NC(=O)CN2CCOCC2)sc1-c1ccccc1 | nt | 2 | -23 | 1 | nt | nt
O=C(O)C1CCN(S(=O)(=O)c2ccc(N3CCCC3C(=O)O)c([N+](=O)[O-])c2)CC1 (stereo not given) | -4 | 0 | -2 | 36* | -21 | 1
C=CCNc1nc2c(c(=O)n(C)c(=O)n2C)n1Cc1ccc(F)cc1 | -5 | 0 | -1 | -3 | nt | nt
CC(C)CNC1=CC(=O)CC(c2ccco2)C1 (stereo not given) | 13 | 0 | -9 | 40* | -16 | -5
COc1ccc(-n2nnc3c(SC(C(C)=O)C(=O)N(C)C)ncnc32)cc1 (stereo not given) | -6 | 0 | 38 | 46* | 2 | -2
CCN(CC)CCCn1c2c(c(SCC(=O)Nc3cccc(C)c3C)nc1=O)CCC2 | 208 | 2 | -3 | nt | nt | nt
CC12CCC(=O)N1C(C(=O)Nc1cc(Cl)ccc1N1CCCC1)CS2 (stereo not given) | 0 | nt | 86* | nt | nt | nt
O=C1C(C2=NC(c3ccccn3)C3C(=O)N(c4ccccc4)C(=O)C23)=C(O)c2ccccc21 (stereo not given) | -7 | 0 | -3 | 71* | -30 | 2
